# Screening results deposited in PubChem BioAssay by University of Kansas High Throughput Screening Laboratory.
# mHTT-CaM PPI inh: mHTT-calmodulin interaction abrogation | inhibition, % at 15 µM | AlphaScreen His-mHTT/GST-CaM binding, luminescence | actives 3.6% (n = 190,000) | P42858;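 also: 0% = both proteins with DMSO and 100% = one protein alone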
# Pf apPOL inh: Pf-apPOL DNA polymerase inhibition. Recombinant Pf-apPOL, molecular beacon fluorescence, 1.5 h. inhibition, % at 10 µM. actives 0.25% (n = 210,000). AID 1794808
# The depositor's hits bear a star; nt = no result given; ! = a repeat was not active. Compounds with a hit are over-represented: about 3.5% of the library has one in this group of screens. Rule as the data show it: active = inhibition above about 50%; inactive = the rest.
SMILES,mHTT-CaM PPI inh,Pf apPOL inh
COc1ccccc1-n1cnc2cc(NC(=O)c3cc(OC)c(OC)c(OC)c3)ccc21,21,-2
O=C(Cc1ccc(Cl)cc1)NCCOc1ccc(-c2cccs2)nn1,-6,-1
CC(C)(C)CC(C)(C)N=C1Nc2ccc(Cl)cc2N[C@]12C[C@H]1CCCC(=O)N3CC[C@@H](C2)[C@@H]13,73*,-2
O=C(NC1CCCCCC1)C1CCCC1,1,-3
O=C(c1ccccc1C(F)(F)F)N1CCC(c2nnc(-c3ccc(F)cc3)o2)CC1,4,-5
Cc1ccnc(N2CCC(C(=O)NCCN(C)Cc3ccccc3)CC2)n1,-13,-1
COc1cccc(C2Oc3c(OC)cccc3C3CC(c4cccs4)=NN32)c1 (stereo unspecified),42,-17
COCCNC(=O)CN1C(=O)/C(=C/c2ccc(Cl)cc2)Sc2ccccc21,11,-5
CN(CC(=O)N1CCCC1)S(=O)(=O)c1ccc(Cl)cc1,-4,51*
Cc1ccc(N2C(=O)NC3CC2(C)Oc2ccc(Br)cc23)cc1Cl (stereo unspecified),55*,-4
CCCn1c(C(=O)N(C)Cc2ccccc2)cc2sc(Br)cc21,14,-4
O=C(Nc1ccc(F)cc1)c1cc([N+](=O)[O-])nn1Cc1ccccc1,3,-8
COCCn1cc2c3c(cccc31)CN(C(=O)COc1ccc(F)cc1)CC2,56*,-2
CCC(=O)N1CCN(c2nc3c(s2)CC(C(=O)NCc2ccccc2OC)CC3)CC1 (stereo unspecified),15,0
COCCC1CCN(C(=O)CN(C)C(=O)c2ccc(OC)cc2)CC1,-3,0
COc1ccccc1C1C=C(c2ccc(Cl)cc2)Nc2nnnn21 (stereo unspecified),3,1
CC(NC(=O)C1CCC(Cn2c(=O)[nH]c3ccsc3c2=O)CC1)c1ccccc1 (stereo unspecified),3,-2
O=C(NC(/C=C/c1ccccc1)c1cc([N+](=O)[O-])c2cccnc2c1O)C1CCCCC1 (stereo unspecified),30,10
O=C(NC1CCCCCC1)N1CCOCC1,-8,nt
O=C(C1=CN(c2ccc(F)cc2)c2ccccc2S1(=O)=O)N1CCCCC1,-2,1
Cc1cc(C(=O)NN2CCN(C)CC2)ccc1[N+](=O)[O-],-2,-8
CCCc1[nH]nc2c1C(c1cccs1)C(C#N)=C(N)O2 (stereo unspecified),-5,-7
CCOc1ccc(C(=O)N2CCc3c(c(-c4nc(C5CC5)no4)nn3C)C2)cc1,20,-5
N#CC1=C(N)SC(N)=C(C#N)C1c1ccc(O)cc1,7,3
NNC(=O)C12CC3CC(CC(C3)C1)C2,-4,0
SMILES,mHTT-CaM PPI inh,Pf apPOL inh
CCOc1cc(C2Nc3ccccc3C(=O)N2Cc2ccco2)ccc1O (stereo unspecified),2,-11
COc1ccccc1Nc1nc(-c2cccnc2)cs1,25,-2
Cc1cc(C)cc(N(CC(=O)Nc2ccc(F)c(Cl)c2)S(C)(=O)=O)c1,56*,-1
NC(=O)C1CCN(C(=O)Cc2cc(-c3ccco3)on2)CC1,-3,73*
CN(CC(O)COc1ccc(Br)cc1)C1CCCCC1 (stereo unspecified),1,-10
Cc1ccc(N2C(=O)CC(C3CCCO3)C2=O)cc1 (stereo unspecified),0,7
O=C1/C(=C/c2cccnc2)CN(Cc2ccccc2)C/C1=C\c1cccnc1,14,-6
CN(C)c1ccc(C(O)c2nc3ccccc3n2Cc2ccccc2)cc1 (stereo unspecified),50*,-7
CCc1onc(C)c1C1CCCN1C(=O)c1cc(-c2ccc(F)cc2)on1 (stereo unspecified),-4,-3
O=C(Nc1ccc(N2CCCN(C(=O)C3CC3)CC2)cc1)c1cc(-c2ccccc2)on1,13,-4
CCCCC[C@H]1CN(CCc2ccccc2)C(=O)[C@@H]1CC(=O)NCc1ccc(OC)cc1,75*,-5
Oc1cccc(CNc2ccc(F)c(Cl)c2)c1,19,-5
COc1ccccc1NC1=CC(=NS(=O)(=O)c2ccc(F)cc2)c2ccccc2C1=O,94*,2
COc1ccc(CN(CCC2(c3ccccc3)CCOC(C)(C)C2)C(C)=O)cc1OC (stereo unspecified),68*,1
COc1cc(N2Cc3ccccc3C2)ccc1C=O,72*,-5
NS(=O)(=O)c1ccc(NC(NC(=O)c2cccs2)C(=O)c2ccccc2)cc1 (stereo unspecified),11,8
COc1cc(-c2nc3ccccn3c2N=Cc2cc([N+](=O)[O-])cc([N+](=O)[O-])c2O)ccc1O,2,1
O=C(NCc1ccccn1)C1CN(S(=O)(=O)c2ccccc2)CC12CCCCC2 (stereo unspecified),-4,-4
COC(=O)c1ccc(NS(=O)(=O)c2ccc3[nH]c4c(c3c2)CCCC4)cc1,38,1
CCCc1nc2oc(C(=O)c3ccccc3)c(N)c2c2c1COC(C)(C)C2,-8,9
CCC(=O)N1CCCC(c2ccnc(Nc3ccc(OC)cc3)n2)C1 (stereo unspecified),-1,-7
COc1ccc(OC)c(CCNC(=O)CCC(=O)N2CC3CCCN3c3ccccc32)c1 (stereo unspecified),53*,-2
COc1ccc(OC)c(NC(=O)N2CCC3(CC2)Nc2ccccc2-n2cccc23)c1,54*,9
CC(=O)Nc1c2ccc([N+](=O)[O-])cc2n2c(C)nc3ccc(Cl)cc3c12,-2,-5
Cc1ccccc1S(=O)(=O)N1CCC2(CC1)NCCN=C2NC1CCCC1,-4,-2
SMILES,mHTT-CaM PPI inh,Pf apPOL inh
O=C(c1cccnc1)N1CCCC(OCc2nc(C3CC3)no2)C1 (stereo unspecified),-8,0
O=C(CN1N=C(c2ccc(Cl)cc2)CCC1=O)NCCc1ccc(Cl)cc1,42,-15
Fc1ccc(C2Nc3ccccc3C3C=CCC32)cc1 (stereo unspecified),87*,16
Cc1nc(-n2nc(C3CC3)cc2NC(=O)c2ccccc2C(F)(F)F)[nH]c(=O)c1C,2,-18
O=C1c2[nH]nc(-c3ccc(F)cc3)c2C(c2ccccc2[N+](=O)[O-])N1c1ccccc1 (stereo unspecified),83*,-1
Cn1nc(COc2ccc(F)cc2)c2c1CCN(C(=O)Nc1cccc(C(F)(F)F)c1)C2,59*,-3
COc1ccc(C2C3=C(Nc4ncnn42)c2ccccc2OC3c2cccc(OC)c2)cc1 (stereo unspecified),56*,-5
Cc1cc(/C=C2/C(=O)NC(=O)N(C)C2=O)c(C)n1-c1ccc(F)c(Cl)c1,7,-4
O=C(c1cc(F)ccc1Cl)N1CCc2c(nc3cc(-c4ccccc4)[nH]n3c2=O)C1,71*,3
O=C(Nc1cc(Cl)cc(Cl)c1)N1CCCN(Cc2ccccc2)CC1,nt,-11
O=c1oc2cc3occ(-c4ccc(Cl)cc4)c3cc2c2c1CCC2,-2,80*
CCC(CC)C(=O)N1CCC(c2nc3cccnc3n2C)C1 (stereo unspecified),-1,-5
CCCCn1c(SC(C)CC)nc2c1c(=O)[nH]c(=O)n2C (stereo unspecified),-4,nt
COc1ccc(S(=O)(=O)N2CCC(C(=O)Nc3cc(C(F)(F)F)ccc3Cl)CC2)cc1,-5,-4
COc1ccc(C2N(c3ccc(OC)c(Cl)c3)C(=O)C3CCCN32)cc1 (stereo unspecified),-3,-4
Cc1cc(S(=O)(=O)N2CCC3(C2)C(=O)Nc2ccccc23)ccc1F (stereo unspecified),96*,8
CCOC(=O)C1CSCCS(=O)(=O)N1Cc1cc(F)ccc1Br (stereo unspecified),-11,-1
COc1ccccc1NC(=O)c1c(NC(=O)c2ccccc2Cl)sc2c1CCCC2,-7,-3
COc1cc(-c2nc3n(n2)C(c2ccccc2)C2=C(CCCC2=O)N3)cc(OC)c1OC (stereo unspecified),52*,-3
Cc1ccc(S(=O)(=O)Cc2cc([N+](=O)[O-])ccc2O)cc1,4,4
